Here are results for 7 molecules from PubChem BioAssay (Tox21).

SMILES strings stand for the structures. Where “and” joins values, the source holds several entries; their conditions need not be identical. Equal entries are not always repeated. Results filed as inconclusive are left out. Where a structure was tested more than once in an assay, its records may differ in their call. Calls of active or inactive are those of the source. Unless noted, calls come from the whole dose curve; as a rule, active = well fitted curve in the direction sought with a large enough effect in the repeat runs; inconclusive = weak or mixed curves; inactive = no such curve, though single readings can be large; an effect the other way counts as inactive or inconclusive.

Assay [1] can be described thus: qHTS assay to identify small molecule agonists of the hypoxia (HIF-1) signaling pathway - cell viability counter screen (AID 1224844; calls by dose curve; note: nearly all actives have a fitted effect of over 50% in size). The gist of the method:
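ME-180 HRE-bla cells, 2,000/well, 0.5% dialyzed FBS; 5 hr settle, 17 hr compound at 37C/5% CO2; CCF4-AM reporter read first, then CellTiter-Glo luminescence after 30 min RT.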
A general note: qHTS replaces the single test concentration by a dilution series.

Assay [2] can be described thus: qHTS assay to identify small molecule agonists of H2AX (AID 1224845; active = well fitted activation curve with a large enough effect in the signal ratio in the repeat runs, not every such curve was filed as active; the % refers to the signal ratio). The gist of the method:
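Phospho-H2AX Ser139 measured by HTRF (ex 320 nm; em 665 and 620 nm) after 24 hr antibody incubation. Compounds, 15 concentrations, 0.76% DMSO, were applied to CHO-K1 cells for 3hr at 37C before lysis.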

Assay [3] can be described thus: qHTS assay to identify small molecule agonists of the hypoxia (HIF-1) signaling pathway (AID 1224846; active = well fitted activation curve with a large enough effect in the signal ratio in the repeat runs, not every such curve was filed as active; the % refers to the signal ratio). The gist of the method:
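Cell line: CellSensor HRE-bla ME-180; 2,000 cells/well; 0.5% dialyzed FBS; 5 h preincubation; DMSO compound pin transfer; 17 h, 37C, 5% CO2; CCF4-AM added; bla FRET signal scored for activation.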

The nature of assay [4]: qHTS assay to identify small molecule agonists of H2AX - cell viability counter screen (AID 1224847; calls by dose curve; note: nearly all actives have a fitted effect of over 30% in size; note: potency is the fitted concentration of half-maximal effect; for activity change, negative = cytotoxicity: top concentration of the series differs between compounds). The gist of the method:
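Compounds tested at 15 concentrations were incubated 3 hr at 37C with wild-type CHO-K1 cells; cellular ATP-based luminescence (CellTiter-Glo) indicated viability.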

Assay [5] in a line: qHTS assay to identify small molecule antagonists of the estrogen related receptor (ERR) signaling pathway from Tox21 library (AID 1224848). Note: nearly all actives have a fitted effect of over 50% in size. The gist of the method:
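Reading was by luminescence 30 min after ONE-Glo addition. Before that, ERR cells at 2,000 per well had rested 6 h at 37 C/5% CO2 and then received pin-tooled compounds in DMSO for 18 h at 37 C.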

Assay [6] is described as follows: qHTS assay to identify small molecule agonists of the estrogen related receptor (ERR) signaling pathway from Tox21 library (AID 1224849; calls by dose curve; note: nearly all actives have a fitted effect of over 15% in size). The settings on record: ERR reporter cell line, ONE-Glo luciferase, 18 h; at 92.4 µM (top of the series). The gist of the method: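 ERR cells, 6 h pre-incubation 37 C/5% CO2; cpd in DMSO pinned; 18 h 37 C; ONE-Glo added, 30 min RT; luminescence read. Agonist mode, qHTS.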

Assay [7] can be described thus: qHTS RealTime-Glo MT Cell Viability Assay in HepG2 cells - 24 hour (AID 1224867). Note: nearly all actives have a fitted effect of over 50% in size. The gist of the method: (§1)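 Compound treatment began 5 h after plating HepG2 cells (600/well) with NanoLuc luciferase and prosubstrate. Plates stayed at 37 C for 40 h; luminescence was captured at six time points, 0 h through 40 h.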
A short description of assay [8]: qHTS RealTime-Glo MT Cell Viability Assay in HEK293 cells - 32 hour (AID 1224868). For activity change, negative = cytotoxic: top concentration of the series differs between compounds. Note: nearly all actives have a fitted effect of over 50% in size. Note: potency is the fitted concentration of half-maximal effect. The gist of the method:
(§2)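 Quantitative high-throughput screen of the Tox21 10K library in HEK293: cells and RealTime-Glo reagents plated together, compound added at 5 h, luminescence monitored through 40 h at 37 C.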

The nature of assay [9]: A CellTox Green Cytotoxicity Assay to monitor cytotoxicity in HEK293 cells - 0 hour (AID 1224869). Note: nearly all actives have a fitted effect of over 50% in size. Note: potency is the fitted concentration of half-maximal effect. The gist of the method: (§3)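 Nonlytic real-time cytotoxicity: HEK293 + CellTox Green reagent plated, 5 h preincubation, pintool compound addition (23 nL in DMSO), 37 C for 40 h, fluorescence measured at successive time points.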
The nature of assay [10]: qHTS RealTime-Glo MT Cell Viability Assay in HepG2 cells - 40 hour (AID 1224870). Note: nearly all actives have a fitted effect of over 50% in size. The gist of the method: (§4)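 Real-time viability: cells seeded at 600 per well together with NanoLuc and cell-permeant prosubstrate, compounds added after 5 h incubation. Luminescence tracked at 0, 8, 16, 24, 32 and 40 h of exposure.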
Assay [11] in a line: A CellTox Green Cytotoxicity Assay to monitor cytotoxicity in HEK293 cells - 40 hour (AID 1224871). Note: nearly all actives have a fitted effect of over 45% in size. Note: potency is the fitted concentration of half-maximal effect. The gist of the method:
as §3

Assay [12] is described as follows: qHTS RealTime-Glo MT Cell Viability Assay in HEK293 cells - 16 hour (AID 1224872). For activity change, negative = cytotoxicity: top concentration of the series differs between compounds. Note: nearly all actives have a fitted effect of over 50% in size. Note: potency is the fitted concentration of half-maximal effect. The gist of the method:
as §2

Assay [13] can be described thus: qHTS RealTime-Glo MT Cell Viability Assay in HepG2 cells - 8 hour (AID 1224873). Note: nearly all actives have a fitted effect of over 55% in size. The gist of the method:
as §4

Assay [14] can be described thus: qHTS RealTime-Glo MT Cell Viability Assay in HEK293 cells - 40 hour (AID 1224874). Note: nearly all actives have a fitted effect of over 50% in size. Note: potency is the fitted concentration of half-maximal effect. To be noted: RealTime-Glo luminescence; max response: stronger effect = lower value. The gist of the method: (§5)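 Cells were seeded together with NanoLuc luciferase and a prosubstrate that viable cells reduce to a luciferase substrate. After a 5 h incubation at 37 C/5% CO2, compounds were added and luminescence was measured repeatedly during 40 h of treatment.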

A short description of assay [15]: A CellTox Green Cytotoxicity Assay to monitor cytotoxicity in HepG2 cells - 16 hour (AID 1224876). Note: nearly all actives have a fitted effect of over 45% in size. Note: potency is the fitted concentration of half-maximal effect. The gist of the method: (§6)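 Read-out is fluorescence of a cyanine dye excluded from live cells that stains DNA of dead HepG2 cells, with signal proportional to cytotoxicity. Plates were read at 0, 8, 16, 24, 32 and 40 h after compound addition.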
Assay [16] in a line: A CellTox Green Cytotoxicity Assay to monitor cytotoxicity in HepG2 cells - 24 hour (AID 1224878). Note: nearly all actives have a fitted effect of over 45% in size. Note: potency is the fitted concentration of half-maximal effect. The gist of the method:
as §6

Assay [17] is described as follows: A CellTox Green Cytotoxicity Assay to monitor cytotoxicity in HepG2 cells - 40 hour (AID 1224879). Note: nearly all actives have a fitted effect of over 40% in size. Note: potency is the fitted concentration of half-maximal effect. The gist of the method:
as §6

Assay [18] is described as follows: qHTS RealTime-Glo MT Cell Viability Assay in HEK293 cells - 0 hour (AID 1224880). Note: top concentration of the series differs between compounds; nearly all actives have a fitted effect of over 45% in size. The gist of the method:
as §5

A short description of assay [19]: A CellTox Green Cytotoxicity Assay to monitor cytotoxicity in HEK293 cells - 24 hour (AID 1224875). Note: nearly all actives have a fitted effect of over 45% in size. The gist of the method: as §3
The nature of assay [20]: qHTS RealTime-Glo MT Cell Viability Assay in HepG2 cells - 32 hour (AID 1224877). Note: nearly all actives have a fitted effect of over 55% in size. The gist of the method: as §1
% is set by controls: 0 for no effect and ±100 for the full control effect.

In the case of `Nc1ccccc1C(=O)OCCc1ccccc1`, the Potency result in [1], in assay [2], in [5], in assay [7], in [10] and in assay [13] was “inactive” each time. Moreover, the molecule was called inactive in assay [3] and in assay [18]. The Potency in [4] is 101 µM (active) and 89.8 µM (active); in [8], 24.5 µM (active); in [9], “inactive and 43.6 µM (active)”; in [11], 21.9 µM (active); in assay [12] it was 24.5 µM (active); in assay [14] it was 24.5 µM (active). Moreover, the Potency in assay [15], in assay [16] and in [17] was 21.9 µM (active) throughout. Besides, the activity change, positive = activation in [6] is 18.1% (active) and 10.8% (active).
Turning to `NNCCO`, the Potency result in [1], in assay [2], in [4], in assay [5], in assay [7] and in [8] was “inactive” in each case. In addition, the Potency result in assay [9], in assay [10], in [11], in assay [12], in assay [19] and in assay [15] was “inactive” throughout. Also, the Potency entry in assay [16] and in [17] was “inactive” each time. The result in assay [3] and in assay [18] was inactive. In addition, the max response in [14] is -1.69% (inactive).
As for `Nc1c(Br)cc(Br)c2c1C(=O)c1ccccc1C2=O`, the activity change, negative = cytotoxicity in [1] was 1.81% [at 15.8 µM] (inactive); in assay [4], -4.33% [at 31.6 µM] (inactive); in assay [7], -0.948% [at 15.8 µM] (inactive); in assay [18], -4.62% [at 15.8 µM] (inactive). Moreover, the activation (H2AX phosphorylation) in [2] is 2.27% [at 31.6 µM] (inactive). Besides, the activation in [3] is 0.237% [at 15.8 µM] (inactive). Moreover, the activity, negative = inhibition in [5] is 31.1% [at 19 µM] (inactive). For the same molecule, the cytotoxicity in [9] was -2.18% [at 15.8 µM] (inactive); in assay [16] it was -5.93% [at 15.8 µM] (inactive). The figures for the activity change, negative = cytotoxic in assay [10] and in [20] were 16.3% [at 15.8 µM] (inactive) and 5.09% [at 15.8 µM] (inactive), respectively. Moreover, the cytotoxicity increase in [11] was -1.3% [at 15.8 µM] (inactive); in [15], -4.68% [at 15.8 µM] (inactive); in assay [17] it was -11% [at 15.8 µM] (inactive). Further, the viability change, negative = cytotoxic in assay [13] is -13.9% [at 15.8 µM] (inactive). Besides, in assay [19], the activity change was -4.1% [at 15.8 µM, stronger effect = higher value] (inactive).
In the case of `FC(F)OC(F)(F)C(F)Cl` (stereo not given), the Potency result in [1], in assay [2], in [4], in assay [7], in assay [8] and in [9] was “inactive” each time. For the same molecule, the Potency result in [10], in assay [11], in [12], in [13], in assay [19] and in assay [15] was “inactive” each time. The Potency result in assay [20], in assay [16] and in [17] was “inactive” each time. For the same molecule, the molecule was classed as inactive in [3] and in assay [18]. In addition, the max response in assay [14] is 8.01% (inactive).
On to `CN1C(=O)CN=C(c2ccccc2)c2cc([N+](=O)[O-])ccc21`, for which the Potency entry in assay [1], in assay [2], in assay [4], in assay [7], in assay [8] and in assay [9] was “inactive” each time. Further, the Potency result in assay [10], in [11], in [12], in assay [13], in assay [19] and in [15] was “inactive” in each case. Besides, the Potency entry in [20], in assay [16] and in assay [17] was “inactive” throughout. For the same molecule, the molecule was called inactive in assay [3] and in assay [18]. In assay [14], the max response was -12% (inactive).
`CCCCCCCCCCCCN(C)C`: the Potency entry in assay [1], in [2], in [4], in [5], in assay [7] and in assay [8] was “inactive” in each case. For the same molecule, the Potency result in assay [9], in assay [10], in [11], in [12], in assay [19] and in assay [15] was “inactive” each time. The Potency result in assay [20] and in assay [16] was “inactive” throughout. In addition, the outcome in assay [3] and in [18] was inactive. For the same molecule, the activity change, positive = activation in assay [6] was 3.27% (inactive). In assay [14], the max response was -4.6% (inactive).
For `C=CCOCC1CO1` (stereo not given), the Potency result in assay [1], in assay [2], in [4], in [5], in assay [7] and in assay [8] was “inactive” in each case. Moreover, the Potency entry in [9], in assay [10], in assay [11], in [12], in [13] and in [19] was “inactive” in each case. The Potency entry in [15], in [20], in [16] and in [17] was “inactive” throughout. Also, the molecule was classed as inactive in [3] and in assay [18]. The activity change, positive = activation in assay [6] is -3.54% (inactive). Further, the max response in [14] was -8.98% (inactive).
